Compounds without any hit were thinned out: in the full panel of roughly 83,000, 20% have a hit.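 Single-dose data. Exposure time 48 hours. Values below 10 considered active.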 Values without a mark were called inactive. The source made the active and inactive calls.
System: HL-60(TB) leukemia
Test: NCI-60 one-dose screen, 48 h (100 = growth as untreated, 0 = no growth, -100 = all killed)
Conditions: 10 µM unless noted

SMILES | growth
O=S(=O)(Nc1ccc(Br)cc1)c1ccc(-c2cnc(C3CC3)o2)cc1 | -36% (active)
Cn1cc(-c2csc(-c3cn(C)c4ncccc34)n2)c2cccnc21 | 95.2%
O=C(CC(=O)C(F)(F)C(F)(F)C(F)(F)F)c1cc2ccccc2o1 | 99.3%
CCCCN(CCCC)CCCN=c1nc2c(c(N)n1-c1ccccc1)c(=S)n(-c1ccccc1)c(=S)n2-c1ccccc1 | -74.8% (active)
[2H]C([2H])([2H])Oc1cc(F)ccc1/C=C/C(=O)/C=C(/C=C/c1ccc(F)cc1OC([2H])([2H])[2H])OB(F)F | 11.6%
CNC(C)[C@H]1CCC2C3CC=C4C(=O)[C@@H](NC(=O)C=C(C)C)CC[C@]4(C)C3CC[C@@]21C (some centres undefined) | -67% (active)
Cc1ccc(-c2cc3nc(C(Cl)Cl)nc(-c4cccnc4)n3n2)cc1 | 10.5%
CN1CCN(C(=O)C(C)(C)c2ccc(C(=O)Nc3cn4cc(-c5ccncc5)ccc4n3)cc2)CC1 | 7.51% (active)
ClCCOCCn1cnc2c(Cl)nc(Cl)nc21 | 40.9%
CCCCn1c(=O)[nH]c2c(c1=O)C(c1ccc(Cl)cc1)c1c([nH]c(=O)n(CCCC)c1=O)N2 | 99.2%
O=C1NC(Cc2c[nH]c3ccccc23)C(=O)N1Cc1ccc(Cl)cc1 (centres undefined) | 74%
Cc1ccc2[nH]c(=S)[nH]c(=O)c2c1 | 105%
C/C(=N\Nc1nc2ccccc2s1)c1ccncn1 | -19.9% (active)
Cc1ccc(C[P+](c2ccccc2)(c2ccccc2)c2ccccc2)cc1 | -63.4% (active)

Reference: PubChem BioAssay (NCI)
